This is an account of results in PubChem BioAssay (NCATS).

Records with an inconclusive call do not appear. Active and inactive are the calls of the source. Unless noted, the call rests on the fitted dose curve; in most records, active means well fitted curve in the direction sought with a large enough effect; inconclusive means small, poorly fitted or top-dose-only effect, or another doubt; inactive means no such curve, though single readings can be large; an effect the other way counts as inactive or inconclusive.

Experiment [1] concerns the target Lysosomal acid glucosylceramidase (Homo sapiens) (UniProt P04062). Kind of experiment: Glucocerebrosidase-p2 (AID 348; in the data active means potency below about 10 µM; further: potency means the concentration at half of the fitted maximal effect). The conditions noted are these: purified GBA, blue fluorogenic substrate, 40 min. Summed up:
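Normal human glucocerebrosidase (0.2 nM) with blue fluorogenic substrate (80 uM final) in citrate/phosphate pH 5.9 with 10mM sodium taurocholate, 0.01% tween-20; 40 min RT, NaOH/glycine stop; fluorescence Ex 365/Em 440; AC50 from a titration from 0.6 nM upwards.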

The nature of experiment [2]: AP1 Signaling Pathway (AID 357; active means well fitted curve in either direction with a large enough effect, not every such curve was filed as active;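 further: ME-180 reporter cells stimulated with EGF at its EC50 level; on the % scale 0 is the no-effect control and ±100 the full control effect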). The conditions noted are these: ME-180 AP-1-bla reporter, EGF-induced, beta-lactamase ratio, 5 h; at 7.69 µM (top of the series) unless noted. The gist of the method: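 AP-1-bla ME-180 cells, Opti-MEM + 0.5% dialyzed FBS, plated overnight 37 °C. Cpd titration + EC50 EGF, 5 h 37 °C. CCF4 2.5 h RT; ex 405, em 460/530 ratio → %activity, AC50.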

Experiment [3] addresses Cytochrome P450 1A2 (Homo sapiens) (UniProt P05177). Kind of experiment: p450-cyp1a2 (AID 410; calls by dose curve; further: potency means the concentration at half of the fitted maximal effect). The conditions noted are these: recombinant CYP1A2, luciferin-ME demethylation, luminescence; series mostly up to 57 µM. The gist of the method:
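Read-out is luminescence from luciferin produced by CYP1A2 demethylation of Luciferin-ME (100uM, at Km). Detection reagent stopped the 60 min NADPH-dependent reaction; signals were normalized to 57 uM furafylline.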

The nature of experiment [4]: NFAT Signaling Pathway (AID 444; active means well fitted curve in either direction with a large enough effect, not every such curve was filed as active;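 further: carbachol stimulus at about its EC50 of 1 µM final; on the % scale 0 is the no-effect control and ±100 the full control effect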). The settings on record: Jurkat NFAT-bla M1, carbachol, beta-lactamase ratio, 5 h; at 7.69 µM (top of the series) unless noted. The gist of the method: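 Read-out: CCF4 FRET ratio (460 nm/530 nm) after 1 h RT dye loading, used for %activity and AC50 from titration series. Cells: Jurkat NFAT-β-lactamase/M1 line, treated with compound plus 1 uM carbachol for 5 h, 37 °C.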

Experiment [5] is described as follows: Stat Signaling Pathway (AID 446; active means well fitted curve in either direction with a large enough effect, not every such curve was filed as active;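 further: ME-180 cervical cancer cells given 40 pM IL-6 alongside compound; SIE-controlled beta-lactamase reporter measured as 460/530 nm FRET emission ratio; on the % scale 0 is the no-effect control and ±100 the full control effect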). The settings on record: ME-180 (cervical carcinoma) SIE beta-lactamase reporter, IL-6 stimulated, 5 h; at 7.69 µM (top of the series) unless noted. The gist of the method:
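Normalization used AC90 stimulation (300 pM IL-6) and AC90 inhibition (125 nM pan-JAK inhibitor at 40 pM IL-6). The underlying signal is SIE-driven beta-lactamase in ME-180 cells after 5 h IL-6 exposure with compound.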

Experiment [6] has as its target Glucocorticoid receptor (Homo sapiens) (UniProt P04150). Nature of the experiment: GR-GFP Redistribution (AID 450;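 active means compounds whose dose series gives a full or clear partial fitted curve of increased nuclear translocation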; further: potency means the concentration at half of the fitted maximal effect). The settings on record: U2OS GR-GFP nuclear translocation, laser cytometry, 2 h.
The target of experiment [7] is Mitogen-activated protein kinase 10 (Mus musculus) (UniProt Q61831). Kind of experiment: JNK3 AlphaScreen Assay (AID 530; active means well fitted curve in either direction with a large enough effect, not every such curve was filed as active;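 further: kinase came from lysate of stimulated human HepG2 cells; signal reports phosphorylation of biotinylated GST-cJun 1-79 at Ser73 with 10 µM ATP; on the % scale 0 is the no-effect control and ±100 the full control effect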). The conditions noted are these: JNK3 lysate, c-Jun phosphorylation; series mostly up to 57.1 µM. The gist of the method:
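Kinase buffer: 20 mM Tris-HCl pH 7.6, 10 mM MgCl2, 1 mM DTT, 0.1 mM Na3VO4, 0.01% Tween-20; ATP 10 uM. Substrate biotin-GST-cJun(1-79), enzyme from activated HepG2 lysates. Detection by Ser73 phospho-antibody AlphaScreen.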
A general note: Alpha assays give light when donor and acceptor beads are brought close together.

Experiment [8] deals with 3',5'-cyclic-AMP phosphodiesterase 4B (Homo sapiens) (UniProt Q07343). Nature of the experiment: qHTS Assay for Inhibitors of PDE-IV (AID 607; active means well fitted activation curve with a large enough effect in the main read-out, with a control signal flat, not every such curve was filed as active; further: % of control where 0% means no effect). The conditions noted are these: HEK293 ACTOne CNG channel cells, membrane potential fluorescence; series mostly up to 22.9 µM. Summed up:
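HEK293 ACTOne cells with CNG channel (1000/well), endogenous PDE4; membrane potential dye, compounds up to 22.9 uM final. Fluorescence Ex 535/Em 590; RO 20-1724 (100 uM final) as reference.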
A general note: qHTS replaces the single test concentration by a dilution series.

Experiment [9] can be described thus: qHTS Assay for Lipid Storage Modulators (AID 1519; calls by dose curve). The conditions noted are these: Drosophila S3 cells, BODIPY lipid droplet/cell ratio, laser cytometry, cells loaded with oleic acid; for activity change, negative = inhibition: at 57.5 µM (top of the series). Summed up: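 Cells seeded at 5,000 per well were treated with compounds over a concentration series and loaded with oleic acid (400 uM, as added). Lipid droplet fluorescence (488 nm excitation, 500-530 nm channel) was read by laser-scanning cytometry and normalized to 20 uM Triacsin C.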

Experiment [10] has as its target Dual specificity protein kinase CLK4 (Homo sapiens) (UniProt Q9HAZ1). Kind of experiment: qHTS Assay for Inhibitors of CDC-like Kinase 4 (Kinase-Glo Assay) (AID 1770). Further: nearly all actives have a fitted effect of over 65% in size. Further: potency means the concentration at half of the fitted maximal effect. The conditions noted are these: recombinant Clk4, Kinase-Glo ATP depletion luminescence; series mostly up to 66.7 µM. The gist of the method: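 Readout: Kinase-Glo luminescence from ATP left after a 4.5 h room-temperature reaction of 25 nM Clk4 with 100 uM RS peptide and 1 uM ATP (final). Buffer: 25 mM Tris pH 7.5, 10 mM MgCl2.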

The target is the same in experiment [11]. Nature of the experiment: qHTS Assay for Inhibitors of CDC-like Kinase 4 (ADP-Glo Assay) (AID 1771). Further: nearly all actives have a fitted effect of over 70% in size. Further: potency means the concentration at half of the fitted maximal effect. The conditions noted are these: recombinant CLK4, ADP-Glo luminescence; series mostly up to 80 µM. The gist of the method:
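In this ADP-Glo format, 1 uM ATP and 100 uM RS peptide served as substrates for 25 nM Clk4 in Mg2+/EGTA/DTT/Triton buffer; reactions ran 1 hr at room temperature before luminescent ADP quantification.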

For experiment [12] the target is unchanged. Nature of the experiment: qHTS Assay for Inhibitors of CDC-like Kinase 4 (ADP-FP Assay) (AID 1795). Further: nearly all actives have a fitted effect of over 60% in size. Further: potency means the concentration at half of the fitted maximal effect. The conditions noted are these: Transcreener ADP fluorescence polarization; series mostly up to 50 µM. The gist of the method: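 FP readout: Orange Transcreener ADP2 tracer (4 nM) plus ADP antibody, read after 30 min at room temperature. Kinase step: 6.25 nM Clk4, 100 uM RS peptide, 1 uM ATP, pH 7.5, 1 h.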

Experiment [13] deals with Ubiquitin carboxyl-terminal hydrolase 1 (Homo sapiens) (UniProt O94782). Nature of the experiment: Inhibitors of USP1/UAF1: Pilot qHTS (AID 504865).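 Further: rhodamine fluorescence freed from ubiquitin-rhodamine substrate followed over time; top concentration of the series differs between compounds; on the % scale 0 is the no-effect control and ±100 the full control effect; nearly all actives have a fitted effect of over 35% in size.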 The settings on record: purified USP1/UAF1, Ub-rhodamine cleavage fluorescence; series mostly up to 54.9 µM. The gist of the method:
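1nM USP1/UAF1 + cpd, 15 min RT; start w/ Ub-Rho 150nM final; kinetic FL 480/540 nm, 6 reads q60 s. Buffer 50mM HEPES pH 7.8, 0.5mM EDTA, 1mM TCEP, 0.01% Tween-20, 0.1 mg/ml BSA.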

Experiment [14] can be described thus: Primary qHTS for small molecule stabilizers of the endoplasmic reticulum resident proteome: Secreted ER Calcium Modulated Protein (SERCaMP) assay (AID 1508630). Further: on the % scale 0 is the no-effect control and ±100 the full control effect. The settings on record: SH-SY5Y GLuc-SERCaMP (Gaussia luciferase released on ER calcium loss) secretion, thapsigargin, luminescence; series mostly up to 38.4 µM. The gist of the method:
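The SH-SY5Y reporter protocol was run at 3 concentrations up to 38.3 uM (primary) or 11 concentrations (follow-up): 16 h compound, 100 nM thapsigargin for 4 h, then extracellular luciferase luminescence.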

The target in experiment [15] is Glucocorticoid receptor (Homo sapiens) (UniProt P04150). Nature of the experiment: GR-EFC Redistribution (AID 451; calls by dose curve; further: potency means the concentration at half of the fitted maximal effect). The conditions noted are these: CHO-K1 GR-EFC translocation, beta-gal luminescence, 2 h. Summed up: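 Translocation of GR-ED fusion to nuclear EA restores b-gal, read by luminescence after 1 h room-temperature detection. Engineered CHO-K1 biosensor cells, 1,000/well, exposed 2 h at 37 C to titrations up to 46 uM final.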
Chain of Glucocorticoid receptor (Homo sapiens) (P04150 whole entry, looked up, the tested form may be a part): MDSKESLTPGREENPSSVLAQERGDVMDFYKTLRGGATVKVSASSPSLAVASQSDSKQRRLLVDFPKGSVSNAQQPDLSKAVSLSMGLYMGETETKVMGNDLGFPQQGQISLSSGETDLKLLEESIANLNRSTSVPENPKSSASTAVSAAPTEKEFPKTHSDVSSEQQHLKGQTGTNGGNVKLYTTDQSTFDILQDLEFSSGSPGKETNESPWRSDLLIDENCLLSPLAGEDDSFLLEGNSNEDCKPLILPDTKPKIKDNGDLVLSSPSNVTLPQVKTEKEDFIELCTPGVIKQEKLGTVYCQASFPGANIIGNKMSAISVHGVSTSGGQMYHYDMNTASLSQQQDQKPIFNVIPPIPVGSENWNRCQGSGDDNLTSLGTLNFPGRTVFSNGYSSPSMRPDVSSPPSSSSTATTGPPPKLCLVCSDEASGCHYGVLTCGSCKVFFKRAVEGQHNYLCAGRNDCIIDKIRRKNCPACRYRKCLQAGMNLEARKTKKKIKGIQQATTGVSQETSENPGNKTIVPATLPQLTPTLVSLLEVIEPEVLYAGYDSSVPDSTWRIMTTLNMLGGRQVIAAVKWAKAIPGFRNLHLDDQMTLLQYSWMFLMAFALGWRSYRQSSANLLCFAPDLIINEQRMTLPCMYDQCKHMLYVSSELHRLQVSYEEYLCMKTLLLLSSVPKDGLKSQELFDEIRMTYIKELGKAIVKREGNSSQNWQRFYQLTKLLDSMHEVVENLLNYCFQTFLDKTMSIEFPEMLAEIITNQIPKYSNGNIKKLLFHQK

The target of experiment [16] is Cytochrome P450 3A4 (Homo sapiens) (UniProt P08684). Kind of experiment: qHTS Assay for Inhibitors and Substrates of Cytochrome P450 3A4 (AID 884). Further: nearly all actives have a fitted effect of over 50% in size. Further: potency means the concentration at half of the fitted maximal effect. The settings on record: recombinant CYP3A4, Luciferin-PPXE luminescence; series mostly up to 57.1 µM. The gist of the method: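 Luminescent readout of luciferin produced by CYP3A4 (20 nM) dealkylation of Luciferin-PPXE, 25 uM (its KM). NADPH-driven reaction ran 60 min at RT after 10 min compound preincubation; data scaled to 57 uM ketoconazole as 100% inhibition.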
Chain of Cytochrome P450 3A4 (Homo sapiens) (P08684 whole entry, looked up): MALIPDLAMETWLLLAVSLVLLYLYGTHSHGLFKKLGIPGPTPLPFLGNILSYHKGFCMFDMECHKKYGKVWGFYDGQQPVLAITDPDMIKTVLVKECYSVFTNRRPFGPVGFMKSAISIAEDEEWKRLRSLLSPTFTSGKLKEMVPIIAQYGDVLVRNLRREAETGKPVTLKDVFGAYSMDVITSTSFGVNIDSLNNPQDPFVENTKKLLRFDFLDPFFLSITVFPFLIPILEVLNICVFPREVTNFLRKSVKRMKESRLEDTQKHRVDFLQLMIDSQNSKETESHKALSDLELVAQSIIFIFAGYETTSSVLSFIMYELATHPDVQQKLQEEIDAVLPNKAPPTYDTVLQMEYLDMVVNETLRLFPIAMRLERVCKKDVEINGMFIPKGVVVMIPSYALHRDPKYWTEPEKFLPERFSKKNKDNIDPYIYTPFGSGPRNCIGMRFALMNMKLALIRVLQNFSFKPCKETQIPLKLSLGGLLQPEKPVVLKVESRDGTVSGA

The target is the same in experiment [17]. Nature of the experiment: qHTS Assay for Activators of Cytochrome P450 3A4 (AID 885). Further: nearly all actives have a fitted effect of over 65% in size. The conditions noted are these: recombinant CYP3A4, Luciferin-PPXE luminescence, 60 min; series mostly up to 57.1 µM. Summed up:
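Human CYP3A4 dealkylates Luciferin-PPXE to luciferin, which luciferase detection converts to light. Substrate was at its KM (25uM), buffer 200mM KPO4, reaction 60 min at RT.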

Setting [18] is: measured here: cell count channel max response.
[19] abbreviates: measured here: lipid channel max response.

Chain of Dual specificity protein kinase CLK4 (Homo sapiens) (Q9HAZ1 whole entry, looked up): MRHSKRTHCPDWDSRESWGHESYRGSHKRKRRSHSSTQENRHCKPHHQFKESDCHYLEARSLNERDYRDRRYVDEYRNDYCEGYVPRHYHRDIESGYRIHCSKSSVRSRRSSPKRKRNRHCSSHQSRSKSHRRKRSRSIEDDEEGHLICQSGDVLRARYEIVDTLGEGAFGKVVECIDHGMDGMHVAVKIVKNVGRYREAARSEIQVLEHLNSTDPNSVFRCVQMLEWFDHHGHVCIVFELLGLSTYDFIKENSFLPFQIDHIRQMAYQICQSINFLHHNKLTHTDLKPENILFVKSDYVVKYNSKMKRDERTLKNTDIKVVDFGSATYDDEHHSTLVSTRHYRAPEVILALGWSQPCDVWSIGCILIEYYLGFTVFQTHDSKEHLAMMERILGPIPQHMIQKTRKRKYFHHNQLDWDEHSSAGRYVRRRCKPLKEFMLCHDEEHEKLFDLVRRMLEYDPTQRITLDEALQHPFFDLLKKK
Chain of Cytochrome P450 1A2 (Homo sapiens) (P05177 whole entry, looked up): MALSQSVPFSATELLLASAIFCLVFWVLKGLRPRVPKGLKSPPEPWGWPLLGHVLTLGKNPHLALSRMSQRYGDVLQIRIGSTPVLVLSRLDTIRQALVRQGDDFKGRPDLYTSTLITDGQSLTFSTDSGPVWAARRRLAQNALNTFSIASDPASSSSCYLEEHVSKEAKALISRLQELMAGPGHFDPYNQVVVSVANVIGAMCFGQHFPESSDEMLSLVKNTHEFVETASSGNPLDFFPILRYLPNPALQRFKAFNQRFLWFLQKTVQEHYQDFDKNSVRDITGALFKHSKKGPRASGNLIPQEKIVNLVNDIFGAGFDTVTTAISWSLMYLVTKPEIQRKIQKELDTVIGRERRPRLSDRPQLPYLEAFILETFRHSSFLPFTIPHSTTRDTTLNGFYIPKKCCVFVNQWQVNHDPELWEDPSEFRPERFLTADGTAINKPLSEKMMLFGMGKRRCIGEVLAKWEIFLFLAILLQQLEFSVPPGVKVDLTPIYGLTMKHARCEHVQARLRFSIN
Chain of 3',5'-cyclic-AMP phosphodiesterase 4B (Homo sapiens) (Q07343 whole entry, looked up): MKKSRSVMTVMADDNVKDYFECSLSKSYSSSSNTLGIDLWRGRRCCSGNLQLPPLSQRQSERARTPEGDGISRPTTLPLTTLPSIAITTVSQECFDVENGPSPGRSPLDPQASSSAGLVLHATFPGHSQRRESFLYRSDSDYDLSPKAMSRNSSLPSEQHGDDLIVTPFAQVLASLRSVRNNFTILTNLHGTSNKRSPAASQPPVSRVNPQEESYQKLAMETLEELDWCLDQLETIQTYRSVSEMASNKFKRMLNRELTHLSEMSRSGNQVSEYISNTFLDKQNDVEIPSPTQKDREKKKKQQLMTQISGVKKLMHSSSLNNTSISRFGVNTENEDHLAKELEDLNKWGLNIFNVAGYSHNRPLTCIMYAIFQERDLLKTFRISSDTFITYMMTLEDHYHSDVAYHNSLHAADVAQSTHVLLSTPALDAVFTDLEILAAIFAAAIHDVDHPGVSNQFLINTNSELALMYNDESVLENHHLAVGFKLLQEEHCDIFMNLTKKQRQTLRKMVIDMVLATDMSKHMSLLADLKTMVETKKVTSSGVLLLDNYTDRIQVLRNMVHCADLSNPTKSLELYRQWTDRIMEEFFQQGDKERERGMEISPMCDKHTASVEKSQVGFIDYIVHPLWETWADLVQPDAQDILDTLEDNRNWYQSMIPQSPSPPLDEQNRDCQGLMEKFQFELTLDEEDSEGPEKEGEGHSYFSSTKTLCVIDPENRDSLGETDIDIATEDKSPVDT
Chain of Lysosomal acid glucosylceramidase (Homo sapiens) (P04062 whole entry, looked up): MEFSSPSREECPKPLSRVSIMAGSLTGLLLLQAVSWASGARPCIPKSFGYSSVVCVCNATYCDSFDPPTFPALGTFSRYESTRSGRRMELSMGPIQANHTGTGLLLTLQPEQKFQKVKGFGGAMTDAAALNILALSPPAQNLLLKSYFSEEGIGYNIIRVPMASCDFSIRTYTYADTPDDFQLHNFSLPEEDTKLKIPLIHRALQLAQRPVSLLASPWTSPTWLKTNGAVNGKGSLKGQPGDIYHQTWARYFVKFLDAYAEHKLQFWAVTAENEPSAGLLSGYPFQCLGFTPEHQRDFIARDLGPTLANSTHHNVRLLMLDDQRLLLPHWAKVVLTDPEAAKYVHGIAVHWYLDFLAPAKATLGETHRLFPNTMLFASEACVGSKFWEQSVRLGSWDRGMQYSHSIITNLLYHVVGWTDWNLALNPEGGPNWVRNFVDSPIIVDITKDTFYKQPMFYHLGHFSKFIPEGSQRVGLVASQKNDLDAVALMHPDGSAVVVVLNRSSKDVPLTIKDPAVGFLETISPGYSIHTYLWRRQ
Chain of Ubiquitin carboxyl-terminal hydrolase 1 (Homo sapiens) (O94782 whole entry, looked up): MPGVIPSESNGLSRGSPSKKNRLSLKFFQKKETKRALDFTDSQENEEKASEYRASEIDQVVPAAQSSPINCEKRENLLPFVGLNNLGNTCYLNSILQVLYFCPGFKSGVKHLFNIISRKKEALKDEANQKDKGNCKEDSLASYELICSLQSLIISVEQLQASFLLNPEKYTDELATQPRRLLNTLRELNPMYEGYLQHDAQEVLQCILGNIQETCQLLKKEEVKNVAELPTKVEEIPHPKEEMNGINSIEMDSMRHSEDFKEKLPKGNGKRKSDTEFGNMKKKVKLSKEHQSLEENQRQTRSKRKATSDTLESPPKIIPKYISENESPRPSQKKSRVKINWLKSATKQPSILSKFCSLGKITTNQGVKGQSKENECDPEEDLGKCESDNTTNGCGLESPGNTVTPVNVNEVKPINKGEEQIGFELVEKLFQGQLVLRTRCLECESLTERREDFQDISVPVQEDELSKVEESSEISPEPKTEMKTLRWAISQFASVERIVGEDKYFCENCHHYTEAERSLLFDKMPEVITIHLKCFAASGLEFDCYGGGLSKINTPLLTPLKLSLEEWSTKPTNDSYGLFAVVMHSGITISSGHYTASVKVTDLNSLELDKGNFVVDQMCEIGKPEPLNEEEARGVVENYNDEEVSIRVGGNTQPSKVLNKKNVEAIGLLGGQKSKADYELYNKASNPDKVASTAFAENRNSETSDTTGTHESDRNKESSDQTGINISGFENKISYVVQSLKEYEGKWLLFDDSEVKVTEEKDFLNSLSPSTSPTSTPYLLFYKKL

As to `Cc1nc2cnc(N(C)C)nc2n(CCC#N)c1=O`, the Potency in experiment [1] was > 11.4 µM (inactive); in experiment [3], 10 µM (active); in experiment [6], > 9.22 µM (inactive). Moreover, the activity change, negative = inhibition in experiment [2] is -8.9% (inactive); in experiment [4], -13.7% (inactive); in experiment [9], 2.74% (inactive). Moreover, in experiment [5], the activity, negative = inhibition was -1.16% (inactive). Further, in experiment [7], the outcome was inactive. Besides, the Potency result in experiment [8], in [10], in [11], in experiment [12], in [13] and in experiment [14] was “inactive” each time. In addition, the max response in [9] (setting [18]) amounted to 4.56%; in experiment [9] (setting [19]), 5.95%.
Take `O=c1c(-c2cccs2)nc2cncnc2n1Cc1ccccc1`: the Potency in [1] is > 11.4 µM (inactive); in [3] it was 2.51 µM (active); in experiment [6] it was > 9.22 µM (inactive); in [15], > 46 µM (inactive); in experiment [16] it was 6.31 µM (active). The values for the activity change, negative = inhibition in experiment [2], in [4] and in [9] were -16.8% (inactive), 1.15% (inactive) and 1.03% (inactive), respectively. The activity, negative = inhibition in experiment [5] is 7.21% (inactive). In addition, the compound was classed as inactive in experiment [7]. Moreover, the Potency result in experiment [17], in experiment [10], in experiment [11], in experiment [12], in experiment [13] and in experiment [14] was “inactive” each time. In addition, the max response was found to be 22.1% in experiment [9] (setting [18]) and 21.4% in experiment [9] (setting [19]).
As for `Cc1noc(C)c1-c1cc(NCc2cccs2)ncn1`, the Potency in [1] was > 11.4 µM (inactive); in experiment [3], 0.794 µM (active); in experiment [6], > 46 µM (inactive); in experiment [15], > 46 µM (inactive); in experiment [10] it was 11.2 µM (active); in experiment [11], 10 µM (active). Moreover, the Potency in experiment [12] was 14.1 µM (active). Further, the results for the activity change, negative = inhibition in [2], in experiment [4] and in [9] were 17% (inactive), -7.58% (inactive) and 5.54% (inactive), respectively. Besides, the activity, negative = inhibition in experiment [5] is 7.7% (inactive). For the same compound, in experiment [7], the outcome was inactive. In addition, the Potency result in experiment [8], in [17], in [13] and in [14] was “inactive” each time. Further, the max response is 20.5% in experiment [9] (setting [18]) and 27.7% in [9] (setting [19]).
For the compound `CN(C)C(=O)c1ccc(-c2ccc3ncnc(N(C)C)c3c2)cc1`, the Potency in experiment [1] is > 11.4 µM (inactive); in experiment [3] it was 20 µM (active); in [6], > 46 µM (inactive); in [15], > 46 µM (inactive); in [10], 25.1 µM (active); in [11], 28.2 µM (active). Further, the activity change, negative = inhibition is -20.2% (inactive) in experiment [2], 9.63% (inactive) in experiment [4] and 4.12% (inactive) in experiment [9]. Besides, in experiment [5], the activity, negative = inhibition is -6.55% (inactive). The call in experiment [7] was inactive. Moreover, the Potency result in [8], in [17], in experiment [12], in experiment [13] and in experiment [14] was “inactive” each time. Also, the max response in experiment [9] (setting [18]) turned out to be 19.1%; in experiment [9] (setting [19]), 22.2%.
For the compound `Cc1noc(C)c1-c1cc(NC2CCNCC2)ncn1`, the Potency in [1] is > 11.4 µM (inactive); in [3], 0.126 µM (active); in experiment [6], > 46 µM (inactive); in experiment [15], > 46 µM (inactive). Further, the activity change, negative = inhibition in [2] was 8.23% (inactive); in [4], 8.17% (inactive); in [9], 3.45% (inactive). In [5], the activity, negative = inhibition was 5.01% (inactive). Also, in experiment [7], the outcome was inactive. Moreover, the Potency result in experiment [8], in experiment [16], in experiment [10], in experiment [11], in experiment [12] and in experiment [13] was “inactive” in each case. The Potency result in experiment [14] is “inactive”. The max response was -17.1% in [9] (setting [18]) and -14.9% in experiment [9] (setting [19]).
